From PubChem BioAssay
For some assays here: Potency and affinity values are given separately. Calls of active or inactive are those of the source. Unless noted, the rule behind the calls is not given here.

Key:
[1] = antimalarial activity against Dd2 strain (AID 2302;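 active = growth inhibition above 50% at the single 2 µM test dose, taken to imply half-maximal potency below 2 µM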;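 note: 0% = DMSO untreated growth and 100% = chloroquine plus artemisinin killed control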); details: P. falciparum Dd2 in RBCs, LDH growth readout, 72 h; at 2 µM; active compounds read high
[2] = human hepatoma cell viability loss – ATP luminescence, cytotoxicity control for P. falciparum antimalarial project, primary screen (AID 2303;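 active = inhibition above 50%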;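 note: 0% = DMSO wells and 100% = digitonin-killed cells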); details: HepG2 viability, 24-48 h, at 10 µM, active compounds read high
[3] = target: L-lactate dehydrogenase (Plasmodium falciparum (isolate CDC / Honduras)) (UniProt Q27743); assay: PfLDH activity inhibition – cell lysate, 3D7 strain, counter-screen for P. falciparum growth inhibition project (AID 2304);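 note: 0% = vehicle and 100% = reference inhibitor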; details: P. falciparum 3D7 crude extract, LDH APAD/NBT absorbance; at 2 µM; active compounds read high
[4] = inhibition of 3D7 malaria parasite growth – strain 3D7 (AID 2306);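 note: 0% = DMSO wells and 100% = chloroquine plus artemisinin control wells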; details: P. falciparum 3D7 erythrocytic growth, LDH absorbance, 72 h; at 2 µM; active compounds read high
[5] = target: Calcium-dependent protein kinase 1 (Plasmodium falciparum (isolate 3D7)) (UniProt P62344); assay: PfCDPK1 kinase inhibitors, biochemical, TCAMS library (AID 1159585; cut-off not given, nearly all actives have IC50 up to about 0.98 µM;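 note: inhibitors leave more ATP so luminescence rises with inhibition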); details: recombinant PfCDPK1, Kinase-Glo ATP depletion luminescence
[6] = target: Plasmodium falciparum protein kinase 6 (PK6, PF3D7_1337100) (UniProt Q8IDW1); assay: PfPK6 kinase inhibitors, biochemical, TCAMS library (AID 1159586); details: recombinant PfPK6, Kinase-Glo ATP depletion luminescence
[7] = target: Protein kinase 7 (PK7), Plasmodium falciparum 3D7 (PF3D7_0213400) (UniProt Q7YTF7); assay: inhibition of Plasmodium PK7 catalytic activity – biochemical, TCAMS antimalarial set, Kinase-Glo luminescence (AID 1159587); details: recombinant PfPK7, Kinase-Glo ATP depletion luminescence
[8] = target: Calcium-dependent protein kinase 4 (Plasmodium falciparum (isolate 3D7)) (UniProt Q8IBS5); assay: PfCDPK4 kinase inhibitors, biochemical, TCAMS library (AID 1159588; cut-off not given, nearly all actives have IC50 up to about 0.91 µM); details: recombinant PfCDPK4, Kinase-Glo ATP depletion luminescence
Sequence of Calcium-dependent protein kinase 4 (Plasmodium falciparum (isolate 3D7)) (Q8IBS5 whole entry, looked up): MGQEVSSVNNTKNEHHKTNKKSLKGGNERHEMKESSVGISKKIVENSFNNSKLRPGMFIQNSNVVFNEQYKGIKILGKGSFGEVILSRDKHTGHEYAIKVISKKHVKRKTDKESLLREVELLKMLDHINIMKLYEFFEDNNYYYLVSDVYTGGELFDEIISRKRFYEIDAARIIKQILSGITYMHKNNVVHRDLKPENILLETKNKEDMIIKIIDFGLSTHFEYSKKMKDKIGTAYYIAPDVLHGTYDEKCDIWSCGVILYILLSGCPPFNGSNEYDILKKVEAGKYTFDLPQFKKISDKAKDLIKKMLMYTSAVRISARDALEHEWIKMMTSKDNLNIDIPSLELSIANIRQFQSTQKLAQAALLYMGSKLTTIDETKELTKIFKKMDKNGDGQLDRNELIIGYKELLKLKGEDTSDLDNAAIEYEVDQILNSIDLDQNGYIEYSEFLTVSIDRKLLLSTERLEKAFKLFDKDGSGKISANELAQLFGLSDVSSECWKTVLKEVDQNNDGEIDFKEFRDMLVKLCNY

Sequence of Plasmodium falciparum protein kinase 6 (PK6, PF3D7_1337100) (Q8IDW1 1-305): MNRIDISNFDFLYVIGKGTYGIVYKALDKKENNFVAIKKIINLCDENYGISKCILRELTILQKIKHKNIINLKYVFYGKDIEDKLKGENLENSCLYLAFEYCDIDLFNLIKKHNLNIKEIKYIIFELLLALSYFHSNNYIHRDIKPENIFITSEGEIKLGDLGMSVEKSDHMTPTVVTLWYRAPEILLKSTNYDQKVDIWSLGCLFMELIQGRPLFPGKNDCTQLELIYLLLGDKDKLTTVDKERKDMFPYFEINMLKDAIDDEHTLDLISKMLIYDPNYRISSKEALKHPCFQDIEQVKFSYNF
Sequence of Calcium-dependent protein kinase 1 (Plasmodium falciparum (isolate 3D7)) (P62344 whole entry, looked up): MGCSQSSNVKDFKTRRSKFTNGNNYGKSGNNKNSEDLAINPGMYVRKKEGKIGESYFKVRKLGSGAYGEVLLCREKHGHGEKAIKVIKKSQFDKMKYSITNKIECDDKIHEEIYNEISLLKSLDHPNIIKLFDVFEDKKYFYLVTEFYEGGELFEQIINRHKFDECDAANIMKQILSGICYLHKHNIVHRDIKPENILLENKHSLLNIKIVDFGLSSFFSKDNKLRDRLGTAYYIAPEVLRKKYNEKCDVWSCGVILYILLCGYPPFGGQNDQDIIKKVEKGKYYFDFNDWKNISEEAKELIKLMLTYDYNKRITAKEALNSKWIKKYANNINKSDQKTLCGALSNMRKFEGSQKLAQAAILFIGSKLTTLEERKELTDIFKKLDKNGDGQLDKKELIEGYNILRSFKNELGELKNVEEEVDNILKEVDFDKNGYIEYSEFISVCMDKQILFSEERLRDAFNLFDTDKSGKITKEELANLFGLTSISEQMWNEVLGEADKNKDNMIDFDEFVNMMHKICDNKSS
Sequence of Protein kinase 7 (PK7), Plasmodium falciparum 3D7 (PF3D7_0213400) (Q7YTF7 1-343): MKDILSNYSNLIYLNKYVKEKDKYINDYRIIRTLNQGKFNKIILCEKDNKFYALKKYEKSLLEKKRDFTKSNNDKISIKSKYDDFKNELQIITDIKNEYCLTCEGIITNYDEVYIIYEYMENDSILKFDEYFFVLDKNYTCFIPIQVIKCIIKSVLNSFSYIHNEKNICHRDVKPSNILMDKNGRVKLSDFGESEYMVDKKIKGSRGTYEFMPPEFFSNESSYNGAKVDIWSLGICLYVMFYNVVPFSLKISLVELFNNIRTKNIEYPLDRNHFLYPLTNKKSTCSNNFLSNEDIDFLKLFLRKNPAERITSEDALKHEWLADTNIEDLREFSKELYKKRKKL
Sequence of L-lactate dehydrogenase (Plasmodium falciparum (isolate CDC / Honduras)) (Q27743 whole entry, looked up): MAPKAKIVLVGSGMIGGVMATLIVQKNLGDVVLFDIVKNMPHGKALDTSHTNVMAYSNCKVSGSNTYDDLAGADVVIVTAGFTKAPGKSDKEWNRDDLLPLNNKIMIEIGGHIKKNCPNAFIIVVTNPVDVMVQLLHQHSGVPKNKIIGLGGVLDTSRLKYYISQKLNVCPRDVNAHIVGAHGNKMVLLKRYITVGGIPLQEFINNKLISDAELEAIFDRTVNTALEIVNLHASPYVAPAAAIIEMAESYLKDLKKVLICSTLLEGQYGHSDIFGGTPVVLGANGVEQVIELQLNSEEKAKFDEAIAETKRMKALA

CN(CCCc1c[nH]c2ccccc12)CC1CCN(C(=O)/C=C/c2ccc(Cl)c(Cl)c2)CC1
inactive: growth inhibition [1] 25% | inhibition [2] 37% | inhibition [3] -1% | outcome [5] | outcome [6] | outcome [7] | outcome [8]
active: growth inhibition [4] 99%

Cc1ccc(NC(=S)NC2CCN(CCCCCNC(=O)/C=C/c3ccc(Cl)c(Cl)c3)CC2)cc1Cl
active: growth inhibition [1] 56% | growth inhibition [4] 100%
inactive: inhibition [2] 45% | inhibition [3] 7% | outcome [5] | outcome [6] | outcome [7] | outcome [8]

COc1ccc(S(=O)(=O)N2CCOCC2)cc1NC(=O)c1cc2ccccc2o1
active: growth inhibition [4] 93%
inactive: growth inhibition [1] -1% | inhibition [2] 8% | inhibition [3] -2% | outcome [5] | outcome [6] | outcome [7] | outcome [8]

O=C(NCC1Cc2cc(Oc3ccccc3)ccc2O1)c1ccc([N+](=O)[O-])o1 (stereo unspecified)
active: growth inhibition [1] 81% | inhibition [2] 83% | growth inhibition [4] 88%
inactive: inhibition [3] -3% | outcome [5] | outcome [6] | outcome [7] | outcome [8]

CCCCCCNC(=O)C1Cc2c([nH]c3cc(Cl)ccc23)C2(CCN(Cc3ccccc3)CC2)N1 (stereo unspecified)
active: growth inhibition [1] 56% | growth inhibition [4] 90%
inactive: inhibition [2] 21% | inhibition [3] 2% | outcome [5] | outcome [6] | outcome [7] | outcome [8]

CC(C)N1CCN(C(CN2CCN(CCCOc3ccc(-c4ccccc4)cc3)CC2)c2ccc(F)cc2)CC1 (stereo unspecified)
inactive: inhibition [3] -2% | outcome [5] | outcome [6] | outcome [7] | outcome [8]
active: growth inhibition [1] 100% | inhibition [2] 100% | growth inhibition [4] 100%

COc1ccc(CCn2c(=N)c(C(=O)NC3CCCC3)cc3c(=O)n4ccccc4nc32)cc1
inactive: growth inhibition [1] 34% | inhibition [2] 11% | inhibition [3] 1% | outcome [5] | outcome [6] | outcome [7] | outcome [8]
active: growth inhibition [4] 99%

Cc1[nH]c2ccc(-c3ccc(N(C)C)cc3)cc2c(=O)c1Cl
active: growth inhibition [1] 96% | growth inhibition [4] 97%
inactive: inhibition [2] -1% | inhibition [3] 5% | outcome [5] | outcome [6] | outcome [7] | outcome [8]

CC1CN(Cc2cccc(C#N)c2)CCN1c1ccc(NC(=O)c2cccs2)cc1 (stereo unspecified)
active: growth inhibition [1] 93% | growth inhibition [4] 94%
inactive: inhibition [2] 4% | inhibition [3] 5% | outcome [5] | outcome [6] | outcome [7] | outcome [8]

N#Cc1c(N2CCCCCC2)nc(N)c2c(N)nc3c(c12)CC(=O)N3c1ccc(F)cc1
active: growth inhibition [1] 91% | growth inhibition [4] 97%
inactive: inhibition [2] -7% | inhibition [3] -1% | outcome [5] | outcome [6] | outcome [7] | outcome [8]

CCOC(=O)C(C#N)NC(=O)C=Cc1ccccc1 (stereo unspecified)
active: growth inhibition [4] 96%
inactive: growth inhibition [1] 9% | inhibition [2] -7% | inhibition [3] 6% | outcome [5] | outcome [6] | outcome [7] | outcome [8]

COc1ccc(-c2csc3ncnc(Cl)c23)cc1
inactive: inhibition [2] -15% | inhibition [3] 5% | outcome [5] | outcome [6] | outcome [7] | outcome [8]
active: growth inhibition [1] 97% | growth inhibition [4] 96%

O=C(/C=C/c1cccc(Cl)c1)NCCCCCN1CCC(c2c[nH]c3ccccc23)CC1
active: growth inhibition [4] 89%
inactive: growth inhibition [1] 17% | inhibition [2] 46% | inhibition [3] -2% | outcome [5] | outcome [6] | outcome [7] | outcome [8]

CCOc1cc(C(=O)NCC2CCN(CC3CCCCC3)CC2)ccc1-c1nc2ccc(Cl)cc2[nH]1
inactive: inhibition [2] 14% | inhibition [3] -6% | outcome [5] | outcome [6] | outcome [7] | outcome [8]
active: growth inhibition [1] 59% | growth inhibition [4] 98%

CN(C)c1ccc(-c2csc(C(=O)NCC3CCN(CC4CCCCC4)C3)c2)cc1 (stereo unspecified)
inactive: growth inhibition [1] 28% | inhibition [2] 35% | inhibition [3] 1% | outcome [5] | outcome [6] | outcome [7] | outcome [8]
active: growth inhibition [4] 86%

COc1cccc2c(NN=Cc3ccccc3[N+](=O)[O-])cc(C)nc12
active: growth inhibition [4] 99%
inactive: growth inhibition [1] 32% | inhibition [2] -6% | inhibition [3] -5% | outcome [5] | outcome [6] | outcome [7] | outcome [8]

COc1ccc2nccc([C@@H](O)CN3CCC(NS(=O)(=O)c4cc(Br)c(Br)s4)CC3)c2c1
inactive: growth inhibition [1] 36% | inhibition [2] 14% | inhibition [3] -2% | outcome [5] | outcome [6] | outcome [7] | outcome [8]
active: growth inhibition [4] 92%

c1ccc(-c2ccc3c(Nc4ccc5[nH]ncc5c4)ccnc3c2)nc1
inactive: inhibition [3] 4% | outcome [5] | outcome [6] | outcome [7] | outcome [8]
active: growth inhibition [1] 99% | inhibition [2] 99% | growth inhibition [4] 100%

O=C(Nc1ccccc1O)c1ccc(S(=O)(=O)c2ccc(Cl)cc2)cc1
inactive: inhibition [2] 18% | inhibition [3] -7% | outcome [5] | outcome [6] | outcome [7] | outcome [8]
active: growth inhibition [1] 85% | growth inhibition [4] 90%

CCN(CC)C(=O)C1CCN(C(C(=O)N2CCN(CC(=O)N3CCCC3)CC2)c2cc3ccccc3o2)CC1 (stereo unspecified)
active: growth inhibition [4] 98%
inactive: growth inhibition [1] 4% | inhibition [2] -11% | inhibition [3] -7% | outcome [5] | outcome [6] | outcome [7] | outcome [8]

Cc1c(CNCCCNc2nc3ccccc3[nH]2)sc(C(F)F)c1Br
active: growth inhibition [4] 102%
inactive: growth inhibition [1] 5% | inhibition [2] 9% | inhibition [3] 2% | outcome [5] | outcome [6] | outcome [7] | outcome [8]

O=C(NC1CCN(CCN2CCc3ccccc3CC2)CC1)c1ccc(-c2ccc(C(F)(F)F)cc2)cc1
inactive: growth inhibition [1] 43% | inhibition [2] 45% | inhibition [3] -4% | outcome [5] | outcome [6] | outcome [7] | outcome [8]
active: growth inhibition [4] 99%

COc1ccc2nccc(NN=Cc3ccccc3[N+](=O)[O-])c2c1
inactive: inhibition [3] -2% | outcome [5] | outcome [6] | outcome [7] | outcome [8]
active: growth inhibition [1] 100% | inhibition [2] 67% | growth inhibition [4] 100%

Cc1ccc(Nc2nc3cc(Nc4ccnc(Nc5ccc(CS(C)(=O)=O)cc5)n4)ccc3o2)cc1
active: growth inhibition [1] 66% | inhibition [2] 54% | growth inhibition [4] 99%
inactive: inhibition [3] 2% | outcome [5] | outcome [6] | outcome [7] | outcome [8]

Oc1cccc(Nc2ccnc3cc(-c4ccccn4)ccc23)c1
inactive: inhibition [2] 24% | inhibition [3] -3% | outcome [5] | outcome [6] | outcome [7] | outcome [8]
active: growth inhibition [1] 98% | growth inhibition [4] 96%

Cc1cccc2[nH]c(-c3ccc(-c4cccc(CNCC5CCCO5)c4)cc3)nc12 (stereo unspecified)
active: growth inhibition [1] 50% | growth inhibition [4] 101%
inactive: inhibition [2] 18% | inhibition [3] -5% | outcome [5] | outcome [6] | outcome [7] | outcome [8]

Cc1cc(N2CCN(CC3CCCCC3)CC2)nc(Nc2ccc(Br)cc2)n1
active: growth inhibition [4] 91%
inactive: growth inhibition [1] 16% | inhibition [2] -1% | inhibition [3] -6% | outcome [5] | outcome [6] | outcome [7] | outcome [8]

O=C(Nc1ccc(N2CCN(Cc3cccc(F)c3)CC2)cc1)c1cccs1
inactive: inhibition [2] -5% | inhibition [3] -1% | outcome [5] | outcome [6] | outcome [7] | outcome [8]
active: growth inhibition [1] 92% | growth inhibition [4] 95%

OC1CCCN(Cc2ccc(-c3cccc(-c4nc5ccccc5[nH]4)c3)cc2)C1 (stereo unspecified)
active: growth inhibition [4] 86%
inactive: growth inhibition [1] -3% | inhibition [2] 14% | inhibition [3] 2% | outcome [5] | outcome [6] | outcome [7] | outcome [8]

CCOc1ccc(NC(C)=O)c(O)c1
active: growth inhibition [4] 96%
inactive: growth inhibition [1] 0% | inhibition [2] 6% | inhibition [3] -1% | outcome [5] | outcome [6] | outcome [7] | outcome [8]

COc1cc(C)ccc1N1CCN(CCCCNC(=O)c2ccc(NC(=O)c3ccc(Cl)cc3)cc2)CC1
inactive: growth inhibition [1] 31% | inhibition [2] 30% | inhibition [3] 4% | outcome [5] | outcome [6] | outcome [7] | outcome [8]
active: growth inhibition [4] 99%

CCN(CC)CCN(Cc1ccc(-c2ccc(C(F)(F)F)cc2)cc1)C(=O)Cn1c(CCc2cccc(F)c2F)nc(=O)c2cc(F)c(F)cc21
inactive: inhibition [2] 41% | inhibition [3] -5% | outcome [5] | outcome [6] | outcome [7] | outcome [8]
active: growth inhibition [1] 56% | growth inhibition [4] 100%

CC(C)C1=NCc2ccc([N+](=O)[O-])cc2C(=O)N1
active: growth inhibition [4] 98%
inactive: growth inhibition [1] -1% | inhibition [2] 6% | inhibition [3] 4% | outcome [5] | outcome [6] | outcome [7] | outcome [8]

CCOc1cc2ncnc(Nc3ccc(OCc4ccccc4F)c(Cl)c3)c2cc1OCC
active: growth inhibition [1] 74% | growth inhibition [4] 101%
inactive: inhibition [2] 4% | inhibition [3] -2% | outcome [5] | outcome [6] | outcome [7] | outcome [8]

CC(C)Oc1ccc(C=CC(=O)Nc2noc3ccccc23)cc1
inactive: inhibition [2] 2% | inhibition [3] 4% | outcome [5] | outcome [6] | outcome [7] | outcome [8]
active: growth inhibition [1] 95% | growth inhibition [4] 96%

CCN1CCCC(CNC(=O)/C(=C/C=C/c2cc3cc(Cl)c(Cl)cc3[nH]2)OC)C1 (stereo unspecified)
inactive: inhibition [2] 33% | inhibition [3] -1% | outcome [5] | outcome [6] | outcome [7] | outcome [8]
active: growth inhibition [1] 89% | growth inhibition [4] 93%

COc1cc2nc(N3CCC(CNC(=O)c4ccc(-c5ccc(-c6noc(C)n6)cc5C)cc4)CC3)nc(N)c2cc1OC
inactive: inhibition [3] -4% | outcome [5] | outcome [6] | outcome [7] | outcome [8]
active: growth inhibition [1] 99% | inhibition [2] 99% | growth inhibition [4] 100%
